# Assay outcomes: PubChem BioAssay, National Center for Advancing Translational Sciences (NCATS)
# SARS PLpro yeast = blocks SARS-CoV papain-like protease in a yeast assay. Potency, µM (doses to about 32.9 µM), inactives show top-dose activity, positive = growth rescue, actives largely listed as activators. S. cerevisiae expressing SARS-CoV PLpro, growth rescue. AID 485353. hit rate 0.19% among 330,000; calls by dose curve; note: potency is the fitted concentration of half-maximal effect; 0% is about no effect; nearly all actives have a fitted effect of over 55% in size
# Pf growth 96h = P. falciparum growth inhibition at 96 hours. P. falciparum luciferase reporter growth, 96 h. Potency, µM (highest dose often 28.7 µM), inactives show top-dose activity change, negative = inhibition, usual class: inhibitors. hit rate 6.9% among 320,000. AID 504834; note: potency is the fitted concentration of half-maximal effect; % is set by controls: 0 for no effect and ±100 for the full control effect
#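 Cell-based qHTS: luciferase-tagged P. falciparum in erythrocytes (2% hematocrit, 0.05% parasitemia final) incubated with compounds for 96 hours, 37 C, 5% CO2; luciferase detection reagent then added and luminescence measured.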
# HCMV inh = human cytomegalovirus inhibition; activity change, negative = inhibition, % at 57.5 µM; hit rate 4.5% among 410,000; HFF cells, HCMV-luciferase reporter, 72 h; active compounds read low; in the data active = activity change below about -60%; inconclusive = no clear call, values can overlap the other calls; inactive = above about -39%; note: % is set by controls: 0 for no effect and ±100 for the full control effect
#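 Two-dose cell screen: HFF monolayers treated with compounds and infected with luciferase-expressing HCMV at 1 PFU/cell, 72 h at 37C, then lysed for luciferase measurement.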
# Sm TGR inh = S. mansoni TGR enzyme inhibition | Potency, µM (doses to about 114 µM), for inactives: at the highest dose activity change, negative = inhibition, usual class: inhibitors | hit rate 3% among 360,000 | purified TGR, DTNB reduction, TNB absorbance 405 nm | Q962Y6; note: potency is the fitted concentration of half-maximal effect; % is set by controls: 0 for no effect and ±100 for the full control effect; nearly all actives have a fitted effect of over 60% in size
#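 First, TGR (20 nM dispensed) and NADPH were mixed with compound. Second, a 15 min room-temperature incubation followed. Third, further NADPH and then DTNB were added to start the reaction. Finally, TNB absorbance was monitored kinetically.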
# HCV inh = inhibitors of hepatitis C virus infection; Huh7.5.1 HCVcc-Cre infection, luciferase reporter, 44 h; Potency, µM (doses to about 41.8 µM), for inactives: at the top dose activity change, negative = inhibition, usual class: inhibitors; hit rate 3.4% among 340,000; note: potency is the fitted concentration of half-maximal effect; % is set by controls: 0 for no effect and ±100 for the full control effect
#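 After 44 h co-culture of compound, cells and HCVcc-Cre (~0.5 moi), substrate is added for 15 min at room temperature and luciferase measured over 15 sec. Cells were seeded at 1,000/well and pre-cultured 4 h.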
# Pf growth 48h = P. falciparum growth inhibition at 48 hours (one generation); P. falciparum luciferase growth in erythrocytes, 48 h; Potency, µM (doses to about 28.7 µM), for inactives: at the top dose activity change, negative = inhibition, most hits filed as inhibitors; hit rate 5.9% among 310,000; AID 504832; note: potency is the fitted concentration of half-maximal effect; % is set by controls: 0 for no effect and ±100 for the full control effect
#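 Firefly luciferase activity from engineered P. falciparum reports growth; inhibitors lower the luminescent signal. Cultures contained 2% hematocrit erythrocytes at 0.1% final parasitemia.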
# * hit, by the source's call; u = inconclusive; x = no result given; [ ] = remark or other dose. Only some compounds are listed: those with a hit (about 15% of all), similar ones and a draw of the others. Unless noted, calls come from the whole dose curve; as a rule, active = well fitted curve in the direction sought with a large enough effect; inconclusive = small, poorly fitted or top-dose-only effect, or another doubt; inactive = no such curve, though single readings can be large; an effect the other way counts as inactive or inconclusive.
SMILES,SARS PLpro yeast,Pf growth 96h,HCMV inh,Sm TGR inh,HCV inh,Pf growth 48h
COCCNC(=S)N1CCc2cc(OC)c(OC)cc2C1c1cccs1 (centres undefined),1%,5.9µM*,24,-14%,5%,2.9µM*
CCOC(=O)c1nnsc1NC(=O)Nc1ccc(OC)cc1,2%,27%,48,-3%,-10%,4.1µM*
Cc1cc(C)n(-c2nc3ccccc3nc2Nc2ccc(Cl)cc2Cl)n1,x,x,120,0%,x,x
COc1ccc(Nc2nc(NC(C)(C)C)nc(N3CCCC3)n2)c(OC)c1,-34%,4.7µM*,-89*,8%,5.6µM*,x
CC(C)(C)c1ccc(-c2noc(-c3ccc4c(c3)CCO4)n2)cc1,-2%,183%,u,-1%,u,119%
O=S(=O)([N-]c1nc2ccccc2nc1-[n+]1ccc(CCCc2ccccc2)cc1)c1cccs1,0%,5.2µM*,-14,6%,-23%,7.4µM*
Cc1ccccc1CN1CCN(S(=O)(=O)c2ccc(Cl)s2)CC1,-6%,13µM*,-5,0%,x,13%
CCCCn1c(Cn2nc(C(=O)O)c3ccccc3c2=O)nc2cc(S(N)(=O)=O)ccc21,-1%,28%,11,3%,-5%,39%
CCCCn1c(=N)n(CCCOc2ccc(F)cc2)c2ccccc21,x,x,-67*,5%,x,x
COC(=O)c1c(NC(=O)C2SC(=NC3CCCCC3)C(C(N)=O)=C2N)sc2c1CCCC2 (centres undefined),-9%,-12%,40,-10%,3%,10%
Cc1cc(CN2CCCC(C(=O)Nc3ccc(-c4nc5ccccc5[nH]4)cc3)C2)n[nH]1 (centres undefined),5%,7%,-19,-23%,-15%,u
Cc1nc2ccccn2c1C(=O)NCc1ccc2c(c1)OCO2,1%,0%[5.75 µM],-61*,-35%,u,2%
Cc1ccc(CN2C(=O)/C(=C\c3ccc(C(=O)NCc4cccnc4)cc3)Oc3ccccc32)cc1,14%,1.7µM*,-29,-2%,0%,u
CCCOC1OC(=O)c2c1ccc(OC)c2OC (centres undefined),-18%,5.2µM*,21,-1%,29%,18%
O=CN/C=C/c1cccc(O)c1,x,x,3,x,24%,x
COc1ccc(C=NNC(=S)NC23CC4CC(CC(C4)C2)C3)cc1OC,x,x,-26,x,-26%,x
COc1ccc(-n2ncc3c(SCC(=O)OC(C)C)ncnc32)cc1,x,x,-25,x,x,x
COc1cc(C(=O)NNC2=NC(C)(C)Cc3cc(C)c(C)cc32)cc(OC)c1OC,2%,-21%,-38,5%,-3%,10%
O=C(NCc1cccnc1)c1ccc(S(=O)(=O)Nc2ccccc2)cc1,1%,-5%,-30,2%,4%,-30%
Cc1ccc(S(=O)(=O)N2CCCCC2CCNC(=O)C(=O)NCc2ccncc2)cc1 (centres undefined),-6%,u,-14,-2%,-16%,7%
O=C(CN1CCOCC1)Nc1ccc(Oc2ccccc2)cc1,0%,-1%,13,0%,-6%,19%
Cc1cc(Nc2cccc(Cl)c2)nc(NCc2ccccc2)n1,u,0.47µM*,-77*,5%,u,0.74µM*
O=C(Nc1ccccc1)N[C@H]1CC[C@@]23CCCN2C(=O)CCC[C@H]3C1Cc1ccccc1 (some centres undefined),x,x,-17,x,x,x
C=CCOc1ccc(C(=O)CC)cc1OC,-5%,-27%,-30,1%,u,11%
CCOc1ccc(OCC)c(C2C(C#N)=C(N)N(c3cccnc3)C3=C2C(=O)CC(C)(C)C3)c1 (centres undefined),7%,x,-5,22µM*,4%,u
SMILES,SARS PLpro yeast,Pf growth 96h,HCMV inh,Sm TGR inh,HCV inh,Pf growth 48h
COC(=O)c1ccccc1NC(=O)CSc1nc2cccnc2n1C,0%,-11%,-38,-22%,-27%,-18%
COc1cccc(NC(=O)c2ccc3c(c2)N(C)CCS3)c1,-14%,7.4µM*,-37,1%,10µM*,9%
O=C(Nc1cccc(S(=O)(=O)N2CCCC2)c1)c1ccc2c(=O)n3c(nc2c1)CCCCC3,-8%,5.2µM*,-66*,3%,2.8µM*,u
C[C@@H]1CCN(C(=O)[C@H](CCCNC(=N)N)NS(=O)(=O)c2cccc3c2NC[C@H](C)C3)[C@@H](C(=O)O)C1,x,1%,x,x,x,-16%
O=C(NCC1CCOCC1)C1Cc2c(-c3ccccc3Oc3ccccc3)ccnc2O1 (centres undefined),x,x,5,x,x,x
COc1ccccc1/C=C/C(=O)/C=C/c1ccccc1O,-6%,u,-98*,20µM*,u,u
COc1cccc(-c2nn3c(-c4ccco4)nnc3s2)c1,0%,8.3µM*,27,45µM*,0%,10%
Cc1nccn1-c1c([N+](=O)[O-])c(=O)n(C)c2ccccc12,0%,-22%,22,-16%,-15%,-24%
CCN(CC(=O)N1CCCCCC1)S(=O)(=O)c1ccc(Cl)cc1,x,19%,-9,-3%,12%,u
Cc1ccc(NC(=O)CN(C)C(=O)c2cc(S(=O)(=O)N(C)C)ccc2N2CCCC2)cc1,-2%,u,-27,0%,-30%,-12%
CCOC(=O)N1CCN(C(=O)CSc2ccc(-c3ccccc3OC)nn2)CC1,2%,4.7µM*,16,90%,u,u
Cc1ccc(-c2nnc(NCc3ccccc3)c3ccccc23)cc1,0%,u,-32,0%,11µM*,u
Cc1ccc2nc(CSc3nnc(-c4ccco4)n3-c3ccccc3)cc(=O)n2c1,x,x,-105*,x,-1%,x
C=Cc1ccc(Cn2c(C)c(CNCCc3cc(OC)ccc3OC)c(C(=O)O)c2C)cc1,x,x,0,-13%,x,x
Cc1ccc(S(=O)(=O)N2CCCCC2)cc1NC(=O)CNC(C)c1ccc(Cl)c(Cl)c1 (centres undefined),1%,u,-1,-3%,8.9µM*,u
CCCC(=O)NCCc1nc2cc([N+](=O)[O-])ccc2n1C,-2%,6%,u,6%,-4%,13%
CCOc1ccccc1NC(=O)CSc1nc2ccccc2c2nc(CCn3cncc3C)nn12,x,x,-65*,-4%,x,x
O=C(N/N=C/c1c(O)ccc2ccccc12)c1ccc(CO)nc1,26%,23%,-99*,-20%,11µM*,u
Cc1ccc(-c2nn(-c3cccc(F)c3)cc2CN(Cc2nccn2C)C(C)C)o1,-3%,10%,u,20µM*,-9%,u
COc1ccc(C(=O)CSc2nnc(Cn3cnc4ccccc43)o2)cc1,0%,3%,u,0%,2.2µM*,-23%
